In ChEMBL document CHEMBL4513216, “Probing the Open Global Health Chemical Diversity Library for Multistage-Active Starting Points for Next-Generation Antimalarials” (ACS Infect Dis, 2020):
The campaign covered roughly 69,000 compounds. About 8,600 (12%) showed an effect of 50% or more. The full list was thinned out, with strong results kept by preference.

Each molecule was assayed on Plasmodium berghei (assay: Screen against P. berghei liver stage (PbLuc), transformed with Luciferase, at 10uM). Details: tested at 10 uM.
Type: functional, HepG2

Structure (SMILES)	INHIBITION
CC(C)c1cc(NC(=O)CN2CCC(N3CCNC3=O)CC2)on1	17.3%
CC(=O)Nc1ccc2nc(CN(C)Cc3snnc3C)ccc2c1	11.4%
CC(CC#N)N(C)Cc1ccccc1F (configuration not stated)	30.9%
COc1cc(CNCC(O)c2ccc(F)c(F)c2)cc2c1OCO2 (configuration not stated)	24%
Cc1nnc(NC(=O)CN(C)C2CCCN(c3cccnn3)C2)s1 (configuration not stated)	12.7%
CN(C)c1ccc(CC2CCN(c3cnccn3)C2)nn1 (configuration not stated)	0.696%
O=C(CCCN1CCOCC1)N1CCCC(CO)(CC2CC2)C1 (configuration not stated)	-4.21%
CCOCCC(=O)N1CCCC(c2cc(C(F)(F)F)[nH]n2)C1 (configuration not stated)	7.97%
O=C(Cn1cccnc1=O)NC(Cc1ccsc1)c1nccs1 (configuration not stated)	29.3%
CC(=O)NCCNC(=O)CN1CCCC(Cn2cncn2)C1 (configuration not stated)	29.7%
O=C(c1ccc2c(c1)OCCO2)N1CCCC(n2ccnc2)C1 (configuration not stated)	37.9%
Cc1noc(CN2CCCC2c2noc(C3CC3)n2)n1 (configuration not stated)	38.5%
CCSc1cc(C(=O)NCC(C)(C)N(C)C)ccn1	15.7%
Nc1nc2cn(C3CCCC3)c(=O)c-2c[nH]1	51.8%
O=C(c1cc(C2CC2)on1)N1CCC(Oc2ncccc2Br)CC1	44.2%
O=C(NCCC1=CCCCC1)NCc1nnc2n1CCC2	40.3%
CC(=O)Nc1cccc(C(C)NCC2CCS(=O)(=O)CC2)c1 (configuration not stated)	25.8%
CN1CC(c2ccccc2)CC12CCN(C(=O)c1cccnc1)CC2 (configuration not stated)	51.2%
Cc1ccc(C(=O)N2CC[C@@H](N(C)C)[C@@H]2Cc2cnn(C)c2)cn1	15.9%
CC1(c2ccccc2)CCCN(Cc2nnc(-c3cccnc3)o2)C1 (configuration not stated)	5.91%
CCc1cc(=O)[nH]c2nnc(SCC(=O)N3CCC(C)CC3)n12	14.4%
COCCC(=O)N1CCN(CC2CC2)c2ccccc21	14.9%

Structure (SMILES)	INHIBITION
O=C(NC[C@@H]1CCCO1)c1ccc(S(=O)(=O)N[C@@H]2CCNC2)cc1	2.55%
Cc1csc(C2(NCCC(=O)N3CCOCC3)CCCC2)n1	20.9%
CC(C)NC(=O)C1CN(C(=O)Nc2cccc(F)c2)CC12CCOCC2 (configuration not stated)	17.1%
O=C(NCCc1ccccn1)C1(n2cnnn2)CCCCC1	46.4%
COc1ccc(Br)cc1S(=O)(=O)N(C)Cc1ccc(N(C)C)cc1	5.76%
CN(C)c1cc(CNC(=O)c2ccc(Br)cc2F)ccn1	16.8%
COC(=O)c1ccc(C(=O)N2CCCC(Nc3ccc(F)cc3)C2)cc1 (configuration not stated)	-6.88%
CC(C)n1ccnc1C1CCCN(c2nc3ccccc3s2)C1 (configuration not stated)	61.2%
Cc1ccc(NC2CCN(C(=O)c3cc(C)sc3C)CC2)nn1	9.14%
CCN1CC(CN(C)c2cc(C)nc(N)n2)Oc2ccccc21 (configuration not stated)	82.4%
Cc1ccccc1SCC(=O)NC1CCC(n2cnnc2)CC1 (configuration not stated)	34.1%
O=C(CC1CCCC1)N[C@H]1CN(Cc2c[nH]cn2)C[C@@H]1C1CC1	45.2%
CC(NCc1cnc(N2CCOCC2)nc1)c1ccc(Cl)s1 (configuration not stated)	51.8%
COc1ncc(-c2cc(-c3ccn(C)c3)nc(N)c2C#N)cn1	29.4%
CN1CC2(CNCCN(C(=O)Nc3ccccc3)C2)CC1=O (configuration not stated)	-36.8%
Cc1nc(CN2CCCC2Cn2cncn2)no1 (configuration not stated)	34.95%
CCc1nc(C(=O)N2CCCC2)nn1-c1c(Cl)cccc1Cl	48.4%
CCOC(C)c1nccn1Cc1noc(CC)n1 (configuration not stated)	8.41%
CCC(Nc1nc(C)nc2onc(C)c12)c1nc(C)c(C)s1 (configuration not stated)	70%
CCOCC(=O)N1CCC(Oc2ccc(C(F)(F)F)cn2)CC1	11.8%
CN1CCCC(Cc2cncc(C(=O)NC3CC3)c2)C1 (configuration not stated)	8.72%
CN1CCN(Cc2ccc(-c3ccc4[nH]ccc4c3)nc2)CC1	27.5%

Structure (SMILES)	INHIBITION
c1cnnc(N2CCCC2CNc2ncnc3sccc23)c1 (configuration not stated)	-19.6%
O=C(C1CC1)N1CCC(c2nc(O)c3c(n2)CN(C2CCCC2)CC3)C1 (configuration not stated)	5.11%
CN(C)C(=O)NCc1ncn2c1CN(Cc1ccco1)CCC2	28.2%
C[C@H]1C[C@H]2CN(Cc3ccccn3)CC[C@@H]2O1	46.2%
COc1cc(C)nc(N2CCN(C(=O)CN(C)C(C)C)CC2)n1	59.9%
CCc1ccccc1OC1CN(C(=O)CN(C)Cc2ccncc2)C1	58.1%
Cc1ccc(C(=O)N2CCOCC3(CCN(C4CCOCC4)C3)C2)o1 (configuration not stated)	14.1%
COc1ccc(-c2ncccc2C(=O)N2C[C@@H]3CC[C@H]2C3)cn1	29.1%
Cc1cc(C)n(CCC(=O)N2CCCC(c3cc(C(N)=O)[nH]n3)C2)n1 (configuration not stated)	16.8%
O=C(Nc1cccc2c1CCCC2)c1cccc(CN2CC[C@H](O)C2)c1	37.6%
CN(c1cccnn1)C1CCN(C(=O)Cc2c[nH]c3ccccc23)CC1	36.1%
CS(=O)(=O)N1CCc2ccc(C(=O)N3CCn4ncnc4C3)cc21	-4.68%
CC(C)CN1CC(C(=O)NCc2ccnc(-n3cccn3)c2)CC1=O (configuration not stated)	27.357%
CS(=O)(=O)N1CCN(C(=O)c2cc(-c3cccs3)cs2)CC1	33.3%
O=C1CC2(CCN(S(=O)(=O)c3cccs3)C2)CN1c1cccc(F)c1 (configuration not stated)	-20.8%
Cc1cc(CCC2CN(CC3(O)CCCCC3)CCO2)ncn1 (configuration not stated)	-3.02%
Cc1cc(NCCC(=O)NC2CCCC2)nc(-c2ccncc2)n1	4.52%
CC(C)Cc1nc(CN(C)CCOc2ccc(F)cc2)no1	59.4%
Cn1ncc(N2CCC(CNC3CC(C)(C)CC(C)(C)C3)C2)cc1=O (configuration not stated)	72.3%
CCN(CC)c1ccc(CNC(=O)c2cccc(C)n2)cn1	16.2%
CCOCC1c2c(cnn2CC2CC2)CCN1C(=O)c1ccncn1 (configuration not stated)	6.72%
Cc1cccc(C2(O)CCN(C(=O)c3ccc(N(C)C)cc3)CC2)c1C	33.1%

Structure (SMILES)	INHIBITION
N#Cc1ccc(CNCCS(=O)(=O)N2CCc3ccccc32)cc1	60.3%
COCCN1C[C@H](OCc2csc(C)n2)[C@H]2COC[C@H]21	-41.4%
CCN(CC)c1ncc(CNCC2CCCn3ccnc32)s1 (configuration not stated)	30.8%
Nc1cc(-c2c[nH]nc2C2CCCN2CCCc2ccccc2)ccn1 (configuration not stated)	17.8%
CCCc1nc(C(=O)N2CCCn3nc(CCC(=O)O)cc3C2)cs1	-9.86%
CCCn1ncc(CN(Cc2ccsc2)Cc2ccco2)c1C	13%
CCN1C(=O)CCC12CCCN(Cc1ccc(F)cc1)CC2 (configuration not stated)	-24.5%
Cc1nn(C)c(C)c1OCC(=O)NCC(O)c1ccsc1 (configuration not stated)	29.7%
CN1CCCCC1CCC(=O)NCCCn1nccc1C1CC1 (configuration not stated)	47.7%
Cc1nnc(SCc2cccc(F)c2)n1CC(N)=O	20.9%
Cc1nccc([C@@H]2C[C@@H]3CCN(S(=O)(=O)N(C)C)C[C@H]3O2)n1	26.3%
CC(C)c1cc(C(=O)NCCc2nc(-c3cccnc3)n[nH]2)[nH]n1	12.365%
CCOCC(=O)NC1(c2nc(C)cs2)CCCC1	25.2%
COCc1nn(C(C)C)c2c1CCN(Cc1cccs1)C2	23.5%
CN(C)CC(=O)N1CCc2ncnc(-c3ccsc3)c2CC1	70.4%
CC(C)(CCS(C)(=O)=O)CNC(=O)NC1CCCCC1(C)C (configuration not stated)	-11.1%
CN1C(=O)CCCC12CCCN(Cc1cccs1)C2 (configuration not stated)	-2.35%
Cc1ccnc(NCCNC(=O)c2ccccc2NCC(=O)O)c1	11.6%
CCOc1ccccc1CN1CCc2nc3ccsc3c(=O)n2CC1	49.6%
COc1ccccc1C1(CNCc2ccc([S+](C)[O-])cc2)CC1 (configuration not stated)	1.41%
CCCc1nc(CNC(=O)Cc2cc(C)no2)cs1	31.6%
Cc1cccc(N(CCC(N)=O)C(=O)c2ccnc(C)n2)c1	50.5%

Structure (SMILES)	INHIBITION
NCCC(=O)Nc1ccc(-c2ccccc2)cc1	14.5%
COc1cccc(C(=O)N2CCc3c(nc(N)[nH]c3=O)C2)c1C	21.8%
O=C(NCC1CCCO1)c1nc2c(s1)CCCN2c1ncccn1 (configuration not stated)	-4.32%
Cc1cccc2c1cnn2CCCNC(=O)CCCC(=O)O	60.1%
O=C(NC1CC1)N1CCc2ccc(=O)n(Cc3cccnc3)c2CC1	45.2%
CN(CCCc1nccn1C)c1nccc(-c2cc(C(=O)O)ccn2)n1	14%
c1cc(N2CCOCC(Cc3ccc4[nH]ccc4c3)C2)ncn1 (configuration not stated)	3.91%
OCC1(Cc2ccc(Cl)cc2)CCN(Cc2ccccc2O)CC1	14.6%
CCc1ccc(C(=O)N2CCC(N(C)C(=O)OC(C)(C)C)C2)o1 (configuration not stated)	71.2%
Cc1cc(NC(C)c2csc(C)n2)n2nc(C)c(C)c2n1 (configuration not stated)	25.4%
COCC(=O)N1CCCC2(CCN(c3ccccc3)C2=O)C1 (configuration not stated)	71.9%
CCOC(=O)C1(CCOC)CCN(Cc2nccn2CC)CC1	28.7%
Cc1noc(C)c1CN1C[C@@H](NS(=O)(=O)N(C)C)[C@H](C(C)C)C1	24.3%
CN1CCCC(c2cccc(-c3ccccc3F)n2)C1 (configuration not stated)	31.15%
CCN(CC)C(=O)c1ccc(Cl)c(NC(=O)c2cnc(C)cn2)c1	51.2%
NC(=O)N1CCC(C(=O)NCc2nncn2-c2ccccc2)CC1	38.5%
Brc1cccc(-c2noc(CN3CCOCC3)n2)c1	43.3%
CN(C)CCN1CCCC12CCN(Cc1nccn1C)CC2	70.2%
Cn1nc(C2CCCC2)c(-c2ccc3c(c2)OCO3)c1N	48%
